Potency data for 54 compounds are collected here from PubChem BioAssay AID1347073 (National Center for Advancing Translational Sciences (NCATS), 2019).

The structures appear in SMILES notation. Hit rate of the full screen: of about 45,000 compounds, about 200 (0.44%) were called active. Where a call stands in place of a potency, no number is given. Inconclusive results (about 7%) are left out. Calls follow the shape of the dose curve; as a rule, active = well fitted activation curve with a large enough effect; inconclusive = small, poorly fitted or top-dose-only effect; inactive = no such curve, though single readings can be large or run the other way. Many of the other results were omitted from the sample, so actives are more common in it than they were.
Potency is read from the fitted curve at half-maximal effect.

This assay is described as follows: qHTS of TDP-43 Inhibitors: NCGC Sytravon Library Screen. Also: nearly all actives have a fitted effect of over 55% in size. The settings on record: yeast TDP-43 toxicity rescue, BacTiter-Glo growth, 24 h; series mostly up to 46.1 µM. An excerpt:
The goal of this project is to identify new chemical probes capable of reversing the toxicity associated with TDP-43 which is associated with frontotemporal lobar degeneration and amyotrophic lateral sclerosis. These compounds will provide a complementary approach to deciphering the tangled mechanisms of toxicity and protection that we have uncovered through genome-wide genetic screens and are beginning to uncover in a large-scale proteomics analysis with mass spectroscopy. To this end, a miniaturized assay was developed to be screened against the Molecular Libraries Small Molecule Repository (MLSMR) to discover TDP-43 inhibitors. Please note that in the set-up this yeast-based assay compounds that inhibit as TDP-43, have a read-out as activators. NIH Chemical Genomics Center [NCGC] NIH Molecular Libraries Probe Centers Network [MLPCN] Assay Submitter (PI): Susan Lindquist, Whitehead Institute/MIT MLPCN Grant: R21 NS060957
Dispense 2.5 microL yeast galactose medium per 1536-well plate, pin compound, dispense 2.5 microL TDP-43 expressing yeast in galactose medium at OD600=0.02 (pregrown in raffinose medium to mid-log phase) per well, incubate for 24 hr at 30 deg C, and cell growth will be measured using 5 microL of Bactiter/Glo reagent to entire plate and read using Luminescence Protocol in ViewLux.
On to `CCC1CCCCN1C(=O)CSc1nc2c(c(=O)n(C)c(=O)n2C)n1C` (centres undefined), for which the Potency entry is “inactive”.
As to `CC(OC(=O)c1ccc(Cl)cc1O)C(=O)NCCC1=CCCCC1` (centres undefined), the Potency entry was “inactive”.
With `CCN(CC(=O)NC(C)C)C(=O)c1cc(S(=O)(=O)N2CCCCC2)ccc1N1CCCCC1`, the Potency entry is “inactive”.
As for `CCc1ccc(OC2(C)CCN(CCOc3ccc(C)cc3)C2)cc1` (centres undefined), the entry is “inactive”; as for `O=C(O)C(F)(F)C(NCc1ccccc1)c1ccccc1` (centres undefined), “inactive”; as for `CC(C)(C)SCCNC(=O)c1cccc([N+](=O)[O-])c1`, “inactive”.
As for `O=C(C1CCN(S(=O)(=O)c2ccc(Br)s2)CC1)N1CCN(C2CCCCC2)CC1`, the entry is “inactive”.
On to `CC(Oc1ccccc1F)C(=O)NN` (centres undefined), for which the Potency entry is “inactive”.
To `COc1ccc(-c2n[nH]c(C)c2-c2ccccc2OC)c(O)c1` belongs “inactive”.
As for `Oc1ccccc1C=NC1CCCCC1N=Cc1ccccc1O` (centres undefined), the entry is “inactive”; as for `O=C(Nc1ccccc1)/C(=C\c1ccco1)NC(=O)c1ccco1`, “inactive”.
As for `COCCCNc1ccn2nc(-c3ccc(CC(C)C)cc3)cc2n1`, the Potency entry was “inactive”.
To `O=C(c1ccc(F)cc1)N1CCC(n2nnc3ccccc32)CC1` belongs “inactive”; to `Cc1cc(C)cc(N(CC(=O)NCCSCc2ccco2)S(C)(=O)=O)c1`, “inactive”.
To `Nn1c(SCC(=O)Nc2ccc3c(c2)CCC3)nnc1C1CC1` belongs “inactive”; to `COc1ccc(NC(=O)C2(C)Cc3c(-c4cccc(NC(C)=O)c4)ccnc3O2)cc1` (centres undefined), “inactive”; to `Nc1nc(SCC(=O)NN(c2ccccc2)c2ccccc2)n[nH]1`, “inactive”.
As for `CC(C)(C)c1nnc2sc(SCC(O)=C(C#N)c3nc4ccccc4[nH]3)nn2c1=O`, the entry is “inactive”; as for `CCn1c(CSc2nc(C)cc(C)n2)nnc1SCC(N)=O`, “inactive”; as for `COCCCNC(=O)c1ccc(-c2c(C)noc2C)c2ccoc12`, “inactive”.
Turning to `CSc1ccc(C(=O)C2CCCN(C(=O)c3ccc(C)nc3)C2)cc1` (centres undefined), the Potency result was “inactive”.
Regarding `COc1cccc(CC(=O)OCC(=O)NCc2ccc3c(c2)OCO3)c1`, the Potency entry is “inactive”.
To `COCCCNC(=S)N1CCCC(c2nc3cc(C)c(C)cc3[nH]2)C1` (centres undefined) belongs “inactive”; to `Cc1cccc(C(=O)NCC(=O)OCC(=O)N2CC3(C)CC2CC(C)(C)C3)c1` (centres undefined), “inactive”.
To `N/C(=N\OC(=O)c1ccc2c(c1)OCO2)c1ccc(Br)cc1` belongs 3.55 µM (active); to `O=C(N/N=C/c1ccc2c(c1)OCO2)C(=O)N1CCCC1`, “inactive”.
On to `Cc1nn(-c2ccccc2)c2c1C(c1cccc([N+](=O)[O-])c1)N(c1ccccc1)C(=O)N2` (centres undefined), for which the Potency entry is “inactive”.
As for `O=C(CCn1c(=O)c2sccc2n(Cc2ccc(F)cc2)c1=O)NCc1ccc2c(c1)OCO2`, the entry is “inactive”.
On to `Cc1noc(C)c1-c1ccc(C(=O)NCc2ccncc2)c2occc12`, for which the Potency entry was “inactive”.
Turning to `O=C(NC1CC1)C(Cc1ccccc1)NS(=O)(=O)c1ccccc1F` (centres undefined), the Potency entry was “inactive”.
`Cc1ccc(S(=O)(=O)N(Cc2ccc(Cl)cc2)c2ccccc2C(=O)NCc2cccnc2)cc1`: the Potency result is “inactive”.
With `CN(C)S(=O)(=O)N1CCN(c2ccc([N+](=O)[O-])cc2)CC1`, the Potency entry is “inactive”.
With `COc1ccc2cc(S(=O)(=O)Nc3ccccn3)ccc2c1`, the Potency entry is “inactive”.
As for `COc1ccc(NC(=O)C2Cc3c(-c4ccc(Cl)cc4)ccnc3O2)cc1` (centres undefined), the figure is 20 µM (active).
As for `COc1ccccc1OCc1ccc(C(=O)NC(C)c2ccccc2)o1` (centres undefined), the Potency result is “inactive”.
As for `CC(=O)N1CCN(C(=O)C2(NC(=O)Nc3ccc(C)cc3)CCCCC2)CC1`, the entry is “inactive”; as for `CC(C)c1ccc(N(C(=O)c2ccco2)C(C(=O)NC2CCCC2)c2cccnc2)cc1` (centres undefined), “inactive”.
As for `COc1cccc(CC2(CO)CCN(Cc3cnc(-c4cccc(C)c4)nc3)CC2)c1`, the entry is “inactive”; as for `Cc1ccc(NC(=O)CN(C)C(=O)c2ccc(Br)o2)cc1`, “inactive”; as for `Cc1ccc(N2CCN(C(=O)c3cccs3)CC2)c(C)c1`, “inactive”.
For `O=C(NCCc1ccc(F)cc1)c1n[nH]c2ccccc12`, the Potency entry was “inactive”.
On to `Cn1cc(CN2CCCCC2c2ccccn2)c(-c2ccc3c(c2)OCCO3)n1` (centres undefined), for which the Potency entry was “inactive”.
To `CC1(C(=O)NCc2ccc3c(c2)OCO3)CCN1C(=O)Cc1cccc2ccccc12` (centres undefined) belongs “inactive”.
To `N#Cc1ccccc1NC(=O)c1ccc2c(c1)OCO2` belongs “inactive”; to `CC(C)=CCN1CCN(Cc2ccc(Oc3ncccn3)cc2)CC1CCO` (centres undefined), “inactive”.
To `CC(=O)Oc1ccc2c(=O)oc(-c3ccc([N+](=O)[O-])cc3)nc2c1` belongs “inactive”; to `COc1ccc(N2CCN(C(=O)C3CCN(C(=O)c4ccccc4Cl)CC3)CC2)cc1`, “inactive”; to `O=[N+]([O-])c1ccc(N2CCN(c3ccc(O)cc3)CC2)c(Cl)c1`, 12.6 µM (active).
Take `CN(CC(=O)NC(=O)Nc1ccccc1F)Cc1ccccc1`: the Potency entry is “inactive”.
As for `COc1ccc(C(=O)Nc2ccc(N3CCC(C)CC3)cc2)cc1Br`, the entry is “inactive”; as for `CCCCN(CC)CCCNC(=O)c1ccc(CSc2nc3ccncc3[nH]2)cc1`, “inactive”.
To `COc1ccc(NC(=O)C2COc3ccccc3O2)cc1` (centres undefined) belongs “inactive”; to `Cn1c(NCc2cccnc2)nc2cc(-c3ccc(F)cc3)sc2c1=O`, “inactive”; to `COc1ccc(-c2ccc(C(=O)NC(C)C)c3occc23)c(C)c1`, 15.8 µM (active).
